Source: PubChem BioAssay (Broad Institute)
IDE exosite inh = exo-site inhibitors of human insulin-degrading enzyme. AID 1259349. 6.3% of 17,000 active. purified IDE, FL-6b probe fluorescence polarization; hits give low values. z-score at 20 µM;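 active means z-score of -3 or lower, meaning strong loss of probe binding signal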;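 further: His-tagged human IDE residues 42-1019 made in E. coli with 30 nM FL-6b probe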
Target sequence (P14735 42-1019 limits assumed): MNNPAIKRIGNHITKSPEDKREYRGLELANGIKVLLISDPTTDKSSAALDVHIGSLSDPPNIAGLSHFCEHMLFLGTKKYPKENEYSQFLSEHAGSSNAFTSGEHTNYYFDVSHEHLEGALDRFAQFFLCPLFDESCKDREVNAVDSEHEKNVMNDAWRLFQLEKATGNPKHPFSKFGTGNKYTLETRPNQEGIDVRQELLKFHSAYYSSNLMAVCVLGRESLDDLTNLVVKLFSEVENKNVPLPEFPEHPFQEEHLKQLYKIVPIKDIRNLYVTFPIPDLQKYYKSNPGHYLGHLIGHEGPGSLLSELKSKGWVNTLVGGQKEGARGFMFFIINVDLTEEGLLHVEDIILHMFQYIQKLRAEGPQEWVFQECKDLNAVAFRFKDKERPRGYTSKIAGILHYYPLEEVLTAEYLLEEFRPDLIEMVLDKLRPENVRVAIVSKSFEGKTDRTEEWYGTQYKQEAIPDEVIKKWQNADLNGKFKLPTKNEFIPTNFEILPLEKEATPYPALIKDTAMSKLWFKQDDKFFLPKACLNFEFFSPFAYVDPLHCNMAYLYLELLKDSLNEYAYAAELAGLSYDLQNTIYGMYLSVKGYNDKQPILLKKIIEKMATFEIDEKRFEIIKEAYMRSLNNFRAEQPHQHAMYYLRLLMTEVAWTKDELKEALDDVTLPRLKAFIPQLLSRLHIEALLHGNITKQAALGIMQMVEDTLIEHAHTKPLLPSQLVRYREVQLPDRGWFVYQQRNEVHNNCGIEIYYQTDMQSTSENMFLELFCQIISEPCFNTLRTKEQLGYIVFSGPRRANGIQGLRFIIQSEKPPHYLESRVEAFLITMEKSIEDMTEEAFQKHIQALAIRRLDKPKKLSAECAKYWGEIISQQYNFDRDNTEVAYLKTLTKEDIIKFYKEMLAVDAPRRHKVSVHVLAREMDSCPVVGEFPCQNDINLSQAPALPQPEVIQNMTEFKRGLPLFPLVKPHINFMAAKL
* hit, by the source's call; ! = not active in a repeat. This excerpt belongs to a sample that is enriched for hits.

How did COCC(=O)N1CC(=O)N2[C@H](CO)[C@H](c3ccc(C#CC4CCCCC4)cc3)[C@@H]2C1 do in these assays?
IDE exosite inh: 1.82

Results for CC(C)C#Cc1ccc([C@H]2[C@@H](CO)N3CCCCN(C(=O)NC(C)C)C[C@H]23)cc1 ?
IDE exosite inh: -1.82

Results for O=C(c1ccncc1)N1CC(=O)N2[C@@H](CO)[C@H](c3ccc(/C=C/c4ccccc4)cc3)[C@@H]2C1 ?
IDE exosite inh: -15.9*

Results for COc1cccc(-c2ccc([C@@H]3[C@H]4CN(Cc5cncnc5)CCCCN4[C@H]3CO)cc2)c1 ?
IDE exosite inh: -3.94*

How did C(=C\c1ccc(C2[C@H]3CNC[C@@H]2N3Cc2cncnc2)cc1)/c1ccccc1 (some centres not stated) do in these assays?
IDE exosite inh: 0.522

How did CCC(=O)N1[C@@H](CO)[C@@H](c2ccccc2)C12CN(C(=O)c1ccncc1)C2 do in these assays?
IDE exosite inh: 1.08

How did CCCC#Cc1ccc([C@H]2[C@@H](CO)N3C(=O)CN(C(=O)c4ccc(F)cc4)C[C@H]23)cc1 do in these assays?
IDE exosite inh: 1.45

What do the screens show for `COc1ccc(-c2ccc([C@H]3[C@H](C#N)N(C(=O)c4cccc(F)c4)[C@H]3CO)cc2)cc1`?
IDE exosite inh: 2.59

Results for COc1cccc(CN2C[C@@H]3N[C@H](C2)C3c2ccc(-c3ccccc3F)cc2)c1 (some centres not stated) ?
IDE exosite inh: -5.06*!

Results for O=C(Nc1ccccc1)N1CCCCN2[C@H](CO)[C@@H](c3ccc(C4=CCCCC4)cc3)[C@H]2C1 ?
IDE exosite inh: 6.12

How did Cc1ccccc1-c1ccc([C@@H]2[C@H](CO)N3CCCCN(S(C)(=O)=O)C[C@@H]23)cc1 do in these assays?
IDE exosite inh: -10.3*

Results for COc1ccc(-c2ccc([C@@H]3[C@H]4CN(C(=O)C5CC5)CC(=O)N4[C@H]3CO)cc2)cc1 ?
IDE exosite inh: -2.39

What do the screens show for `Cc1ccc(-c2ccc([C@@H]3[C@@H](CO)N4CCCCN(C(=O)c5ccncc5)C[C@H]34)cc2)cc1`?
IDE exosite inh: 2.83

How did COc1ccc(C#Cc2ccc([C@H]3[C@H]4CN(C(=O)Nc5ccccc5F)CCCCN4[C@H]3CO)cc2)cc1 do in these assays?
IDE exosite inh: 3.03

Results for O=S(=O)(Cc1ccccc1)N1[C@@H]2CNC[C@H]1C2c1ccc(-c2ccccc2)cc1 (some centres not stated) ?
IDE exosite inh: -0.663

How did COc1cccc(C#Cc2ccc([C@H]3[C@@H](C#N)N(C(=O)C4CCC4)[C@@H]3CO)cc2)c1 do in these assays?
IDE exosite inh: -0.0363

What do the screens show for `CN(C)C(=O)c1cccc(-c2ccc([C@H]3[C@H]4CN(C(=O)C5CCCCC5)CC(=O)N4[C@H]3CO)cc2)c1`?
IDE exosite inh: 2.24

What do the screens show for `COc1cccc(S(=O)(=O)N2CCCCN3[C@H](C2)[C@@H](c2ccc(-c4cncnc4)cc2)[C@@H]3CO)c1`?
IDE exosite inh: 0.964

What do the screens show for `O=C(N[C@H]1C=C[C@@H](CC(=O)N2CCC(Cc3ccccc3)CC2)O[C@H]1CO)c1cnccn1`?
IDE exosite inh: 0.677

What do the screens show for `O=C(O)[C@@H]1[C@@H](CO)[C@@H]2Cn3c(ccc(-c4cccc(F)c4)c3=O)[C@@H]2N1C(=O)c1ccccn1`?
IDE exosite inh: 0.533

How did CC(C)C#Cc1ccc([C@H]2[C@@H](CO)N3CCCCN(C(=O)NC(C)C)C[C@@H]23)cc1 do in these assays?
IDE exosite inh: 1.78

What do the screens show for `CCC(=O)N1CCCCN2[C@H](C1)[C@@H](c1ccc(C#Cc3ccccc3)cc1)[C@@H]2CO`?
IDE exosite inh: -1.29

How did COCC(=O)N1[C@H](C#N)[C@@H](c2ccccc2-c2ccccc2)[C@H]1CO do in these assays?
IDE exosite inh: 1.91

How did COC(=O)C[C@@H]1CC[C@H]2[C@@H](COC[C@H](O)CN2S(=O)(=O)c2cn(C)cn2)O1 do in these assays?
IDE exosite inh: -0.00899

What do the screens show for `O=C(Cc1ccccn1)N1CC2(C1)[C@@H](c1ccccc1)[C@@H](CO)N2C(=O)c1ccncc1`?
IDE exosite inh: -3.29*

Results for CCC(=O)N1CC(=O)N2[C@H](C1)[C@H](c1ccc(C#CCc3ccccc3)cc1)[C@@H]2CO ?
IDE exosite inh: 0.49

Results for OC[C@H]1[C@@H](c2ccc(-c3ccccc3)cc2)[C@@H]2CN(CCC(F)(F)F)CCCCN12 ?
IDE exosite inh: -0.541

What do the screens show for `O=S(=O)(NC[C@H]1[C@@H](c2ccccc2)[C@H](CO)N1CC1CC1)c1ccccc1`?
IDE exosite inh: 0.884

How did N#C[C@@H]1[C@H](c2ccc(-c3cccc(F)c3)cc2)[C@@H](CO)N1C(=O)NC1CCCC1 do in these assays?
IDE exosite inh: -1.74

How did CCC(=O)N1[C@H](CO)[C@H](c2ccc(C3=CCCC3)cc2)[C@@H]1CNC1CCCCC1 do in these assays?
IDE exosite inh: 0.00778

Results for CCC(=O)N1CCCCN2[C@H](CO)[C@H](c3ccc(C#CCOC)cc3)[C@H]2C1 ?
IDE exosite inh: 2.96

How did COc1ccc(-c2ccc([C@@H]3[C@H]4CN(C(=O)NC(C)C)CC(=O)N4[C@H]3CO)cc2)cc1 do in these assays?
IDE exosite inh: -0.327

How did COCC(=O)N1CC2(C1)CN(C(=O)Nc1ccccc1F)[C@@H](CO)c1[nH]c3cc(OC)ccc3c12 do in these assays?
IDE exosite inh: -1.02

What do the screens show for `O=C(c1cccc(F)c1)N1CCCCN2[C@H](C1)[C@H](c1ccc(/C=C/c3ccccc3)cc1)[C@@H]2CO`?
IDE exosite inh: 0.483

How did COc1ccccc1C#Cc1ccc([C@H]2[C@H](C#N)N(C(=O)C3CC3)[C@H]2CO)cc1 do in these assays?
IDE exosite inh: -7.58*

Results for CCC(=O)N1CCCCN2[C@H](CO)[C@H](c3ccc(-c4ccc(F)cc4)cc3)[C@@H]2C1 ?
IDE exosite inh: 1.69

How did Cc1ccccc1S(=O)(=O)N1[C@@H](C#N)[C@@H](c2ccccc2)[C@@H]1CO do in these assays?
IDE exosite inh: 4.33

Results for COc1cccc(C#Cc2ccc([C@@H]3[C@@H](CO)N4C(=O)CN(C(=O)C5CC5)C[C@H]34)cc2)c1 ?
IDE exosite inh: -1.89

How did O=S(=O)(c1ccccc1)N1CCCCN2[C@H](CO)[C@H](c3ccc(C#Cc4cccnc4)cc3)[C@H]2C1 do in these assays?
IDE exosite inh: 3.93

What do the screens show for `OC[C@H]1[C@H]2c3ccccc3NC[C@H]2N1Cc1ccccc1Cl`?
IDE exosite inh: -0.383

What do the screens show for `CCC(=O)N1CCCCN2[C@@H](CO)[C@H](c3ccc(-c4cccc(C#N)c4)cc3)[C@@H]2C1`?
IDE exosite inh: 0.21

How did O=C(Nc1ccc(F)cc1)N1CC(=O)N2[C@@H](CO)[C@@H](c3ccc(-c4ccccc4)cc3)[C@@H]2C1 do in these assays?
IDE exosite inh: -0.633

What do the screens show for `Cc1cccc(-c2ccc([C@@H]3[C@@H](CO)N4CCCCN(S(=O)(=O)c5ccccc5F)C[C@@H]34)cc2)c1`?
IDE exosite inh: -27.2*

What do the screens show for `CCN1CC(=O)N2[C@H](CO)[C@@H](c3ccc(-c4cccnc4)cc3)[C@H]2C1`?
IDE exosite inh: 0.204

What do the screens show for `CC(C)C#Cc1ccc([C@H]2[C@H]3CN(S(=O)(=O)Cc4ccccc4)CCCCN3[C@H]2CO)cc1`?
IDE exosite inh: 4.47

What do the screens show for `COc1cccc(-c2ccc([C@@H]3[C@@H](CO)N4CCCCN(CC5CC5)C[C@H]34)cc2)c1`?
IDE exosite inh: -1.76
